# Test results: ChEMBL document CHEMBL4513146, “CO-ADD screening of Karazin Kharkiv National University (Ukraine) compounds”
# Measured potencies and affinities stand elsewhere.
# What was measured:
# Klebsiella pneumoniae = conditions: Concentration 32 ug.mL-1;; ASSAY_TEST Inhibition of Bacterial Growth; detection method Absorption (OD600); MEDIA CAMHB; plate type 384well; NBS; CORNING #3640; time 18 hr
# Candida albicans = conditions: Concentration 32 ug.mL-1; ASSAY_TEST Inhibition of Fungal Growth; detection method Absorption (OD530)
# Cryptococcus neoformans = conditions: Concentration 32 ug.mL-1; ASSAY_TEST Inhibition of Fungal Growth; detection method Resazurin; Absorption (OD600-OD570); plate type 384well; NBS; CORNING #3640
SMILES,Inhibition (Klebsiella pneumoniae),Inhibition (Candida albicans),Inhibition (Cryptococcus neoformans)
Cc1cc(C)c(NC(=O)Cn2nc3c(N4CCN(c5ccccc5)CC4)nccn3c2=O)c(C)c1,10.19%,11.4%,-7.74%
O=C(Cn1nc2c3sc(N4CCCC4)nc3ncn2c1=O)Nc1cccc(Br)c1,18.9%,3.98%,-10.95%
Cc1ccc(Nc2cc(C)n3c(=O)n(CCOc4ccc(F)cc4)nc3n2)cc1,19.26%,2.38%,-10.19%
COc1ccc(-c2cc3c4nnc(CCC(=O)NCc5ccc6c(c5)OCO6)n4ccn3n2)cc1,9.82%,3.53%,-3.36%
Cc1ccccc1CSc1nnc2c(=O)n(-c3ccc(F)c(F)c3)ccn12,9.65%,4.14%,-9.1%
COc1cccc(-n2ccn3c(SCC(=O)Nc4ccc5c(c4)OCCO5)nnc3c2=O)c1,14.27%,3.13%,-26.1%
CC(C)(C)Sc1ccc2nn(CC(=O)Nc3ccccc3Cl)c(=O)n2n1,9.71%,5.29%,-25.66%
COc1cccc(-c2nc(CSc3nc4ccccc4n4c(C)nnc34)c(C)o2)c1OC,8.41%,0.37%,-19.84%
O=c1c2sccc2n2c(=O)n(Cc3ccc(F)cc3)nc2n1CCc1ccccc1,5.57%,0.78%,-5%
Cc1cccc(C)c1NC(=O)Cn1nc2c(SC3CCCCC3)nccn2c1=O,8.3%,20.03%,-18.68%
